According to PubChem BioAssay AID1159580 (chemical genetic matrix, 2015):
Screen size: about 5,500 compounds; about 2,000 (36%) were called active. Roughly 18% stayed inconclusive and do not appear here. Cut-off read from the data, not from the text of the source: active = normalized growth mostly below about 0.91 (no sharp cut-off); inconclusive = no clear call, values can overlap the other calls; inactive = mostly above about 0.92. Some of the results follow. *1 amine or outer side, *2 acyl side, *3 side chain or, on linkers, in order; H or OH if unused. Where a SMILES comes first, the peptide text is derived from it. Bridges are numbered along the chain shown (N, C = ends). [ ]: non-standard residue; d: D form. The star is where a group is joined. ξ: configuration not given here. ΔAla(E,3-NHCONH2) = NC(=O)N/C=C(/N)C(=O)O; X2 = NC1=NCCC(C(N[*:1])C(=O)[*:2])N1; ξβ3hOrn = NCCCC(N)CC(=O)*; Dap = NC[CH](N)C(=O)O

Experiment: chemical genetic growth profiling, strain panel (AID 1159580);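 note: tested at 20 µM; growth read once vehicle control cultures reached saturation at 30 °C; 1 = growth at the plate median or of vehicle wells; lower values mean less growth of the strain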
Conditions: growth OD

Measured: normalized growth

NCCCC(N)CC(=O)NCC1NC(=O)C(CO)NC(=O)C(N)CNC(=O)C(C2CCN=C(N)N2)NC(=O)/C(=C\NC(N)=O)NC1=O (stereo not drawn) (H-[Dap]S[Dap](ξβ3hOrn)[ΔAla(E,3-NHCONH2)][X2]; lactam 1-C; configuration not given here)
inactive: S. cerevisiae deletion strains, locus YJR066W, strain TOR1, stronger effect = lower value 0.98 | S. cerevisiae deletion strains, locus YKL009W, strain mrt4, stronger effect = lower value 1.03 | S. cerevisiae deletion strains, locus YKL068W, stronger effect = lower value 1.01 | S. cerevisiae deletion strains, locus YKL085W, strain MDH1 (second series), stronger effect = lower value 1 | S. cerevisiae deletion strains, locus YKL085W, strain MDH1, stronger effect = lower value 1 | S. cerevisiae deletion strains, locus YKL160W, strain elf1, stronger effect = lower value 1.02 | S. cerevisiae deletion strains, locus YKR001C, strain vps1, stronger effect = lower value 1.01 | S. cerevisiae deletion strains, locus YKR026C, strain gcn3, stronger effect = lower value 1.01 | S. cerevisiae deletion strains, locus YKR091W, strain srl3, stronger effect = lower value 1 | S. cerevisiae deletion strains, locus YLL001W, strain dnm1, stronger effect = lower value 1.04 | S. cerevisiae deletion strains, locus YLL026W, stronger effect = lower value 1.04 | S. cerevisiae deletion strains, locus YLL041C, strain sdh2, stronger effect = lower value 1.02 | S. cerevisiae deletion strains, locus YLR027C, strain aat2, stronger effect = lower value 1.05 | S. cerevisiae deletion strains, locus YLR039C, strain RIC1, stronger effect = lower value 1.01 | S. cerevisiae deletion strains, locus YLR058C, strain SHM2, stronger effect = lower value 1.01 | S. cerevisiae deletion strains, locus YLR102C, strain apc9, stronger effect = lower value 1.02 | S. cerevisiae deletion strains, locus YLR113W, strain HOG1, stronger effect = lower value 1.05 | S. cerevisiae deletion strains, locus YLR221C, strain rsa3, stronger effect = lower value 0.993 | S. cerevisiae deletion strains, locus YLR258W, strain gsy2, stronger effect = lower value 1 | S. cerevisiae deletion strains, locus YLR262C, strain YPT6 (second series), stronger effect = lower value 1.03 | S. cerevisiae deletion strains, locus YLR262C, strain YPT6, stronger effect = lower value 1.04 | S. cerevisiae deletion strains, locus YLR268W, strain sec22, stronger effect = lower value 1.03 | S. cerevisiae deletion strains, locus YLR320W, strain mms22, stronger effect = lower value 0.989 | S. cerevisiae deletion strains, locus YLR330W, strain CHS5, stronger effect = lower value 1 | S. cerevisiae deletion strains, locus YLR342W, strain FKS1 (second series), stronger effect = lower value 1.01 | S. cerevisiae deletion strains, locus YLR342W, strain FKS1, stronger effect = lower value 1.03 | S. cerevisiae deletion strains, locus YLR357W, strain rsc2, stronger effect = lower value 1 | S. cerevisiae deletion strains, locus YLR370C, strain arc18, stronger effect = lower value 1.04 | S. cerevisiae deletion strains, locus YLR371W, strain rom2, stronger effect = lower value 0.999 | S. cerevisiae deletion strains, locus YLR384C, strain iki3, stronger effect = lower value 1.02 | S. cerevisiae deletion strains, locus YLR418C, strain cdc73, stronger effect = lower value 0.995 | S. cerevisiae deletion strains, locus YML016C, strain PPZ1, stronger effect = lower value 1 | S. cerevisiae deletion strains, locus YML032C, strain rad52, stronger effect = lower value 1.02 | S. cerevisiae deletion strains, locus YML120C, strain ndi1, stronger effect = lower value 1.05 | S. cerevisiae deletion strains, locus YML124C, strain tub3, stronger effect = lower value 1.01 | S. cerevisiae deletion strains, locus YMR058W, strain fet3, stronger effect = lower value 1.03 | S. cerevisiae deletion strains, locus YMR078C, strain ctf18, stronger effect = lower value 1.03 | S. cerevisiae deletion strains, locus YMR125W, strain sto1, stronger effect = lower value 0.993 | S. cerevisiae deletion strains, locus YMR129W, stronger effect = lower value 1.02 | S. cerevisiae deletion strains, locus YMR205C, strain PFK2, stronger effect = lower value 1.04 | S. cerevisiae deletion strains, locus YMR223W, strain ubp8, stronger effect = lower value 1.03 | S. cerevisiae deletion strains, locus YMR231W, strain pep5, stronger effect = lower value 1 | S. cerevisiae deletion strains, locus YMR263W, strain SAP30, stronger effect = lower value 1 | S. cerevisiae deletion strains, locus YMR307W, strain GAS1, stronger effect = lower value 1.06 | S. cerevisiae deletion strains, locus YNL067W, strain RPL9B, stronger effect = lower value 1.01 | S. cerevisiae deletion strains, locus YNL071W, strain lat1, stronger effect = lower value 0.994 | S. cerevisiae deletion strains, locus YNL183C, strain NPR1, stronger effect = lower value 0.988 | S. cerevisiae deletion strains, locus YNL209W, strain ssb2, stronger effect = lower value 0.998 | S. cerevisiae deletion strains, locus YNL233W, strain BNI4, stronger effect = lower value 0.974 | S. cerevisiae deletion strains, locus YNL248C, strain rpa49, stronger effect = lower value 0.98 | S. cerevisiae deletion strains, locus YNL250W, strain rad50, stronger effect = lower value 1.02 | S. cerevisiae deletion strains, locus YNL271C, strain bni1, stronger effect = lower value 1.03 | S. cerevisiae deletion strains, locus YNL298W, strain CLA4, stronger effect = lower value 1.03 | S. cerevisiae deletion strains, locus YNL307C, strain MCK1, stronger effect = lower value 1.03 | S. cerevisiae deletion strains, locus YNL322C, strain KRE1 (second series), stronger effect = lower value 1.02 | S. cerevisiae deletion strains, locus YNL322C, strain KRE1, stronger effect = lower value 1 | S. cerevisiae deletion strains, locus YNR049C, strain mso1, stronger effect = lower value 1.01 | S. cerevisiae deletion strains, locus YNR052C, strain pop2, stronger effect = lower value 1.01 | S. cerevisiae deletion strains, locus YOL012C, strain htz1 2.02 | S. cerevisiae deletion strains, locus YOL147C, strain pex11, stronger effect = lower value 1.01 | S. cerevisiae deletion strains, locus YOR001W, strain rrp6, stronger effect = lower value 1.03 | S. cerevisiae deletion strains, locus YOR061W, strain CKA2, stronger effect = lower value 1.01 | S. cerevisiae deletion strains, locus YOR069W, strain VPS5, stronger effect = lower value 1 | S. cerevisiae deletion strains, locus YOR070C, strain gyp1, stronger effect = lower value 0.994 | S. cerevisiae deletion strains, locus YOR080W, strain dia2, stronger effect = lower value 1.03 | S. cerevisiae deletion strains, locus YOR083W, strain WHI5, stronger effect = lower value 1.02 | S. cerevisiae deletion strains, locus YOR106W, strain vam3, stronger effect = lower value 1.04 | S. cerevisiae deletion strains, locus YOR136W, strain idh2, stronger effect = lower value 1.01 | S. cerevisiae deletion strains, locus YOR144C, strain elg1, stronger effect = lower value 1.02 | S. cerevisiae deletion strains, locus YOR184W, strain ser1, stronger effect = lower value 1.02 | S. cerevisiae deletion strains, locus YOR231W, strain MKK1, stronger effect = lower value 1.03 | S. cerevisiae deletion strains, locus YOR265W, strain rbl2, stronger effect = lower value 1.02 | S. cerevisiae deletion strains, locus YOR270C, strain vph1, stronger effect = lower value 1.09 | S. cerevisiae deletion strains, locus YOR290C, strain snf2, stronger effect = lower value 0.981 | S. cerevisiae deletion strains, locus YOR316C, strain cot1, stronger effect = lower value 1.05 | S. cerevisiae deletion strains, locus YPL051W, strain arl3, stronger effect = lower value 1.01 | S. cerevisiae deletion strains, locus YPL055C, strain LGE1, stronger effect = lower value 1.03 | S. cerevisiae deletion strains, locus YPL078C, strain atp4, stronger effect = lower value 1.06 | S. cerevisiae deletion strains, locus YPL106C, strain sse1, stronger effect = lower value 0.997 | S. cerevisiae deletion strains, locus YPL240C, strain hsp82, stronger effect = lower value 1.01 | S. cerevisiae deletion strains, locus YPL256C, strain CLN2, stronger effect = lower value 1.04 | S. cerevisiae deletion strains, locus YPR119W, strain clb2, stronger effect = lower value 1 | S. cerevisiae deletion strains, locus YPR141C, strain kar3, stronger effect = lower value 1.01 | S. cerevisiae deletion strains, locus YPR163C, strain tif3, stronger effect = lower value 1.02 | S. cerevisiae deletion strains, locus YPR167C, strain met16, stronger effect = lower value 1.01 | S. cerevisiae deletion strains, strain wtn01, stronger effect = lower value 1.04 | S. cerevisiae strains, strain wild type, stronger effect = lower value 1
